Several values for one entry are separate records, joined by “and”; a condition that tells them apart may be missing. Identical values can stand only once. Activity calls are given as the source filed them.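 Rule for the calls, unless noted: active = inhibition at or above 50% relative to wild type and mutant plate controls; inactive = inhibition below 50%.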
How the values were obtained:
[1] = inhibitors of TNFa-induced NFkB p65 translocation, primary screen, imaging, HUVEC, MLSMR starter and 10KST1 sets (AID 438;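 active = inhibition above 20% together with a positive visual image hit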;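 note: compound added about 3h40 before a 20 min TNFalpha stimulation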;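 for inhibition: signal is the nuclear over cytoplasmic p65 intensity ratio per well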); conditions: HUVEC TNFa-induced p65 nuclear translocation; cell count: measured here: nuclei count (cytotoxicity indicator), at 2.08 µM; inhibition: at 2 µM, stronger effect = higher value, 0% TNFa-plus-vehicle, 100% no-TNFa wells
[2] = inhibitors of mutant huntingtin aggregation, primary screen, imaging, exon1htt(103Q)mCFP cells, high-content imaging (AID 483;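 active = visual image review flags a hit and inhibition of aggregation exceeds 20%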;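 note: compound exposure lasted 3 days before fixation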;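 for nuclei count: percent of the per-plate median nuclei count of sample wells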); conditions: exon1htt(103Q)mCFP cell line, aggregate imaging, at 2 µM; inhibition of aggregation: stronger effect = higher value; nuclei count: measured here: cell count, toxicity
[3] = inhibitors of E-selectin induction by TNFa, primary screen, imaging, HUVEC, immunofluorescence, MLSMR starter and 10KST1 sets (AID 487;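 active = visually confirmed hit in the image check and inhibition above 20%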;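 for inhibition: signal is fraction of cell area covered by stained E-selectin grains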;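 for nuclei count: 100% = median nuclei count of all wells on the same plate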); conditions: HUVEC TNFalpha-induced E-selectin immunofluorescence imaging, at 2 µM; inhibition: stronger effect = higher value; nuclei count: measured here: cell number, toxicity
[4] = DUSP6 inhibitors restoring Erk phosphorylation by chemical complementation, primary imaging in DUSP6-transfected HeLa (AID 609;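 active = compounds giving at least 50% inhibition in the cell-based MKP-3 phosphatase rescue imaging test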;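 for inhibition: phospho-Erk level distribution per well compared with pooled transfected vehicle control wells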); conditions: HeLa MKP-3 transfected, phospho-Erk imaging KS statistic, at 10 µM, cells stimulated with TPA for 15 min
[5] = biological target: Dual specificity protein phosphatase 6 (Homo sapiens) (UniProt Q16828); test: as above; conditions: HeLa MKP-3 transfected, phospho-Erk imaging KS statistic; at 10 µM; stronger effect = higher value; cells stimulated with TPA for 15 min
Sequence of Dual specificity protein phosphatase 6 (Homo sapiens) (Q16828 whole entry, looked up): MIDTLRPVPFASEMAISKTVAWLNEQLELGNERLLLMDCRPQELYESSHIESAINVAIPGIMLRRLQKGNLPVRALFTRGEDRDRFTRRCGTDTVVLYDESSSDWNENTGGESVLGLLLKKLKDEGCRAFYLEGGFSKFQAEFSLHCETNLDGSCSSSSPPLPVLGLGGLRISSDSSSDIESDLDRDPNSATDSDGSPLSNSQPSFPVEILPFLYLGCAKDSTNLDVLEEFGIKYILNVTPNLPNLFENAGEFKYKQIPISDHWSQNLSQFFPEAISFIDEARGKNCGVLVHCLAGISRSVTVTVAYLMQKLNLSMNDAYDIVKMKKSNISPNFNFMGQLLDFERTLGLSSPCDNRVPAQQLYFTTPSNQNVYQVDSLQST

[6] = biological target: Voltage-gated potassium channel subunit beta-2 (Rattus norvegicus) (UniProt P62483); test: KvBeta enzyme negative modulators, primary screen, biochemical, NADPH fluorescence (AID 622;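 active = fluorescence slope higher than the sample average by over 3 SD, cut at about -0.22 in these data, passing the limit was not always enough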;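 note: slope of raw intensity against log time taken from 70 to 1610 s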); conditions: recombinant KvBeta, 4-cyanobenzaldehyde reduction, at 10 µM, stronger effect = higher value
Sequence of Voltage-gated potassium channel subunit beta-2 (Rattus norvegicus) (P62483 whole entry, looked up): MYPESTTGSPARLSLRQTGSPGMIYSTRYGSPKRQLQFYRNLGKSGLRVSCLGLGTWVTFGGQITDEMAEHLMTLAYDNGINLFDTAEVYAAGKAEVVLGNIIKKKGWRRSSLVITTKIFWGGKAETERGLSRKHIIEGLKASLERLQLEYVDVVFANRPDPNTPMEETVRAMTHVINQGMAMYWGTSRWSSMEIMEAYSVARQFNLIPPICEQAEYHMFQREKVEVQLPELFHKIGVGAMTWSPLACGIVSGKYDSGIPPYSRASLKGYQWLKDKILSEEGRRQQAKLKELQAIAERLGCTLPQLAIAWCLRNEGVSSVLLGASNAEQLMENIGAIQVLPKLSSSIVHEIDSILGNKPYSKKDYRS

[7] = biological target: Voltage-gated potassium channel subunit beta-2 (Rattus norvegicus) (UniProt P62483); test: KvBeta positive modulators, primary screen, biochemical, NADPH fluorescence (AID 623;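 active = NADPH fluorescence slope more negative than the mean of all samples by about 3 SD, 99.7% confidence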;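 note: fluorescence intensity change per second fitted from 20 to 320 s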); conditions: Recombinant KvBeta, NADPH fluorescence decrease slope, 10 min; at 10 µM; stronger effect = lower value
[8] = biological target: Alpha-2C adrenergic receptor (Homo sapiens) (UniProt P18825); test: modulators of alpha2C/GIRK thallium flux, primary screen, cell-based, HEK293 alpha2C/GIRK1/2 (AID 624;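 active = fluorescence slope after compound addition differing from the mean of all screened samples at 99.7% confidence, in either direction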;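 note: slope of fluorescence ratio to pre-addition baseline per second over 15 to 24 s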); conditions: thallium flux BTC fluorescence, at 10 µM, actives lie on both sides
Sequence of Alpha-2C adrenergic receptor (Homo sapiens) (P18825 whole entry, looked up): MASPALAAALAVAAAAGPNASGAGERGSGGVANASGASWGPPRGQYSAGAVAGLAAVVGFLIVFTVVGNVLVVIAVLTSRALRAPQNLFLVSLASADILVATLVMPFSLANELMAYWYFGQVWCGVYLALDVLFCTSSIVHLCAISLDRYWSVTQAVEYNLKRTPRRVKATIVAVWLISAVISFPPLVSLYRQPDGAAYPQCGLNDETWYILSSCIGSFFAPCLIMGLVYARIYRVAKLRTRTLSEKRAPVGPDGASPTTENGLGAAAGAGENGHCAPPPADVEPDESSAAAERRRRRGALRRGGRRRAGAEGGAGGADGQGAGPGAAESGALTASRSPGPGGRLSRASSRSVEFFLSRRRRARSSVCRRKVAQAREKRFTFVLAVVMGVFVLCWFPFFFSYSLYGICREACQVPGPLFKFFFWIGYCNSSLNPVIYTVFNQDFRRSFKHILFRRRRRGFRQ

[9] = inhibitors of larval lipid processing in zebrafish, primary screen, whole organism, PED6 fluorescence, gall bladder and intestine (AID 686;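 active = a full or partial loss of lipid-probe fluorescence in the fish gall bladder, intestine or both, judged by eye; inactive = no fluorescence loss, or compound toxic to the fish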;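 note: larvae 5 to 7 days old with five fish per well; signal comes from phospholipase A2 cleavage of quenched PED6 carried via bile; overnight exposure to compound and PED6 before scoring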); conditions: Zebrafish larvae PED6 lipid processing, fluorescence scoring; screened at 20 µM (by protocol)
[10] = inhibitors of Chlamydomonas gravitaxis, primary screen, whole organism, Chlamydomonas reinhardtii, WT vs cilia-less mutant, absorbance, 96-well (AID 463189); conditions: OD600 absorbance, 2 days, at 10 µM, stronger effect = higher value;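 note: 0% = wild type cc124 cells in DMSO and 100% = ciliumless bld1 mutant cells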
[11] = inhibitors of Sendai virus-induced IRF3 signaling, primary screen, TLR/RLR signaling modifier project, cell-based, Sendai virus stimulus, luciferase, 10K MLSCN set (AID 602276;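 active = inhibition at or above 50% at 10 µM; inactive = inhibition below 50%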;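 note: firefly luciferase from ISG56 promoter only with Renilla not read in this screen; 0% = Sendai virus plus DMSO and 100% = medium plus DMSO without virus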); conditions: HEK293 RL24 IRF3 luciferase reporter, at 10 µM, stronger effect = higher value
[12] = inhibitors of poly I:C-induced TLR3 signaling, primary screen, cell-based, poly I:C stimulus, luciferase, 10K MLSCN set (AID 602277;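 active = inhibition of the reporter signal at or above 50%; inactive = inhibition below 50%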); conditions: HEK293-TLR3 RL24 IRF3 luciferase reporter, at 10 µM, stronger effect = higher value
[13] = measured here: cell density z-score
[14] = measured here: nuclear c-Myc green intensity z-score
[15] = measured here: nuclear pErk red intensity z-score, stronger effect = higher value

| SMILES | cell count [1] | inhibition [1] | inhibition of aggregation [2] | nuclei count [2] | inhibition [3] | nuclei count [3] | z-score [4, 13] | z-score [4, 14] | z-score [4, 15] | inhibition [5] | fluorescence slope [6] | NADPH fluorescence slope [7] | slope [8] | outcome [9] | inhibition [10] | inhibition [11] | inhibition [12] |
| --- | --- | --- | --- | --- | --- | --- | --- | --- | --- | --- | --- | --- | --- | --- | --- | --- | --- |
| CC(=O)[C@@]1(O)CC[C@H]2[C@@H]3C[C@H](C)C4=CC(=O)CC[C@]4(C)[C@H]3CC[C@@]21C | 734 | -6.2% (inactive) | 0.8% (inactive) | 108% | -107% (inactive) | 113% | 1.42 | -0.494 | -1.54 | 3.45% (inactive) | -0.486 (inactive) | -0.000112 (inactive) | 0.0052 (inactive) | inactive | -2.53% (inactive) | -4.16% (inactive) | 43.2% (inactive) |
| CN(C)CCN(Cc1ccccc1)c1ccccn1 | 526 | -10.5% (inactive) | 18.7% (inactive) | 98.3% | -31.1% (inactive) | 109% | -0.393 | 0.385 | -0.67 | 9.37% (inactive) | -0.432 (inactive) | -8.6e-05 (inactive) | 0.00588 (inactive) | inactive | 49.5% (inactive) | 11.1% (inactive) | 33.9% (inactive) |
| CCN(CC)CCNC(=O)c1cc(S(C)(=O)=O)ccc1OC | 676 | -4.3% (inactive) | 0.8% (inactive) | 118% | -40% (inactive) | 137% | -1.16 | -0.48 | 0.595 | 1.48% (inactive) | -0.508 (inactive) | -3.1e-05 (inactive) | 0.00485 (inactive) | inactive | 3.78% (inactive) and -4.27% (inactive) | 21.3% (inactive) | 35.4% (inactive) |
| O=C(O)c1ccccc1S | 650 | -5% (inactive) | 6.8% (inactive) | 96.1% | -76.8% (inactive) | 126% | 1.28 | 1.34 | -0.494 | 21.2% (inactive) | -0.435 (inactive) | -8.2e-05 (inactive) | 0.00404 (inactive) | inactive | -11% (inactive) | 6.85% (inactive) | 19% (inactive) |
| N#C/C(=C\c1ccc(O)c(O)c1)C(=O)NCCCc1ccccc1 | 629 | 3.7% (inactive) | -14.6% (inactive) | 98.2% | -94.6% (inactive) | 131% | 1.89 | 0.253 | -0.466 | 16.8% (inactive) | -0.49 (inactive) | -5.4e-05 (inactive) | 0.00485 (inactive) | inactive | 2.27% (inactive) and -1.78% (inactive) | -14.9% (inactive) | -17.2% (inactive) |
| O=C(c1cccc2ccccc12)N1CCC(N2CCN(c3ccccc3)CC2)CC1 | 373 | -1.4% (inactive) | 12.1% (inactive) | 95.9% | -64.1% (inactive) | 81.4% | 0.565 | 1.38 | -0.642 | 13.2% (inactive) | -0.528 (inactive) | -1.2e-05 (inactive) | 0.00499 (inactive) | inactive | 29.4% (inactive) | 4.24% (inactive) | 21.4% (inactive) |
| N#Cc1c(N)n(CCOC(=O)c2cccc(Br)c2)c2nc3ccccc3nc12 | 592 | 0.6% (inactive) | -46.7% (inactive) | 75.5% | -20.6% (inactive) | 108% | 1.33 | -2.21 | -0.755 | -1.12% (inactive) | -0.434 (inactive) | -0.000171 (inactive) | 0.00581 (inactive) | inactive | 15.2% (inactive) | 16.3% (inactive) | 30.6% (inactive) |
| CCC(=O)Oc1ccc(C(CC)C(CC)c2ccc(OC(=O)CC)cc2)cc1 (stereo not given) | 548 | -8% (inactive) | -5.4% (inactive) | 107% | -70.7% (inactive) | 132% | -1.07 | 0.0699 | 1.82 | -4.44% (inactive) | -0.48 (inactive) | 1.7e-05 (inactive) | 0.0054 (inactive) | inactive | 0.847% (inactive) | 12.9% (inactive) | 33.2% (inactive) |
| CCOC(=O)N1CCC(=C2c3ccc(Cl)cc3CCc3cccnc32)CC1 | 695 | -7.4% (inactive) | -15% (inactive) | 106% | -79.3% (inactive) | 132% | 1.11 | 0.137 | -0.637 | 27.1% (inactive) | -0.512 (inactive) | -3.2e-05 (inactive) | 0.00337 (inactive) | inactive; toxic | -6.14% (inactive) and -3.57% (inactive) | -15.2% (inactive) | -34% (inactive) |
| C[C@H](CCC(=O)O)[C@H]1CC[C@H]2[C@@H]3C(=O)C[C@@H]4CC(=O)CC[C@]4(C)[C@H]3CC(=O)[C@]12C | 606 | -9.6% (inactive) | 5.8% (inactive) | 102% | -37.7% (inactive) | 138% | -0.246 | -0.125 | -0.32 | 3.45% (inactive) | -0.45 (inactive) | 5.4e-06 (inactive) | 0.00499 (inactive) | inactive | 9.63% (inactive) | 14.6% (inactive) | 33.2% (inactive) |

Source: PubChem BioAssay
